# Screening data from PubChem BioAssay.
# Pf growth 48h – Primary qHTS for delayed death inhibitors of the malarial parasite plastid, 48 hour incubation; 5.9% of 310,000 active; P. falciparum luciferase growth in erythrocytes, 48 h; Potency, µM (series often up to 28.7 µM), inactives show top-dose activity change, negative = inhibition, hits mostly inhibitors; note: potency is the fitted concentration of half-maximal effect
#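 A one-generation exposure of luciferase-tagged malaria parasites in RPMI 1640/Albumax erythrocyte culture, 37 C and 5% CO2. Inhibition is inferred from decreased luminescence after adding detection reagent.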
# Lassa entry inh – qHTS for Inhibitors of binding or entry into cells for Lassa Virus; Lassa virus pseudotype entry inhibition, cell reporter; AID 540256, 2011; Potency, µM (titrated, usually from 37.9 µM), without a hit: at the highest dose activity change, negative = inhibition, hits mostly inhibitors; 1.2% of 300,000 active; calls by dose curve; tested in HEK293 cells; note: potency is the fitted concentration of half-maximal effect; nearly all actives have a fitted effect of over 50% in size
# MARV entry inh – qHTS for inhibitors of binding or entry into cells for Marburg Virus; Marburg virus pseudotyped entry inhibition, cell reporter; Potency, µM (series often up to 37.8 µM), without a hit: at the highest dose activity change, negative = inhibition, usual class: inhibitors; 1.8% of 300,000 active; calls by dose curve; tested in HEK293 cells; note: potency is the fitted concentration of half-maximal effect
# HCV inhibitor – qHTS Assay for Inhibitors of Hepatitis C Virus (HCV); Huh7.5.1 HCVcc-Cre infection, luciferase reporter, 44 h; Potency, µM (highest dose often 41.8 µM), for the others: at the top dose activity change, negative = inhibition, actives largely listed as inhibitors; 3.4% of 340,000 active; AID 651820, 2012; note: potency is the fitted concentration of half-maximal effect
#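 After 44 h co-culture of compound, cells and HCVcc-Cre (~0.5 moi), substrate is added for 15 min at room temperature and luciferase measured over 15 sec. Cells were seeded at 1,000/well and pre-cultured 4 h.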
# HCMV inh – qHTS Assay for inhibitors of the human cytomegalovirus (HCMV); HFF cells, HCMV-luciferase reporter, 72 h; active compounds read low; activity change, negative = inhibition, % at 57.5 µM; 4.5% of 410,000 active; in the data active = activity change below about -60%; inconclusive = no clear call, values can overlap the other calls; inactive = above about -39%
#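 Two compound doses tested in HFFs infected with HCMV-luciferase, MOI 1 PFU/cell, 72 h at 37C. Lysate luminescence read with OneGlo; data normalized against buffer-only and 10uM Salinomycin inhibitor controls.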
# Pf growth 96h – Primary qHTS for delayed death inhibitors of the malarial parasite plastid, 96 hour incubation; P. falciparum luciferase reporter growth, 96 h; Potency, µM (doses to about 28.7 µM), for the others: at the highest dose activity change, negative = inhibition, hits mostly inhibitors; 6.9% of 320,000 active; AID 504834, 2011; note: potency is the fitted concentration of half-maximal effect
#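 P. falciparum expressing integrated firefly luciferase grown in erythrocytes (2% hematocrit, 0.05% parasitemia final) with compounds for 96 hours at 37 C, 5% CO2. Growth inhibition read as loss of luminescence after adding luciferase detection reagent.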
# The depositor's hits bear a star; ? = inconclusive; . = no result given; [ ] = dose if it differs, or a comment. This is a sample that favours compounds with a hit; in the whole collection about 14% have one here. Unless noted, calls come from the whole dose curve; as a rule, active = well fitted inhibition curve with a large enough effect; inconclusive = small, poorly fitted or top-dose-only effect, or another doubt; inactive = no such curve, though single readings can be large or run the other way. % is set by controls: 0 for no effect and ±100 for the full control effect.
SMILES,Pf growth 48h,Lassa entry inh,MARV entry inh,HCV inhibitor,HCMV inh,Pf growth 96h
O=C(NCC(c1ccc(Cl)cc1)N1CCCCC1)c1ccc(F)cc1 (stereo not drawn),.,-26%[46.1 µM],2.8µM*,.,3,.
CCn1c(=O)c(CCC(=O)NCC2CCCO2)c(C)c2c(C)nn(-c3ccccc3)c21 (stereo not drawn),-17%,.,.,13µM*,-22,-14%
Cc1ccc(S(=O)(=O)N2CCN(C(=O)C(Cc3ccccc3)NC(=O)c3ccccc3)CC2)cc1 (stereo not drawn),?,.,.,7%,-23,8.3µM*
CCc1cc2c(NCC(=O)O)ncnc2s1,.,2%,16%,3%,-8,-2%
COCCCNC(=O)c1ccc(NC(=O)N2CCCCc3ccccc32)cc1,.,12%[46.1 µM],.,.,22,.
CC(=O)N1C(=O)NC(C)=C(C#N)C1c1ccccc1 (stereo not drawn),.,.,-10%[14.2 µM],.,.,.
CCOc1ccccc1NC(=O)C1CCCN1S(=O)(=O)c1ccccc1C(F)(F)F (stereo not drawn),8.3µM*,.,.,?,-12,?
COc1cc(NC(=O)c2cccc([N+](=O)[O-])c2C)ccc1NC(=O)c1ccco1,24%,?,?,?,3,0%
COc1ccc(S(=O)(=O)N2CCCCC2)cc1NC(=O)Cc1sc(C)nc1-c1ccc(F)cc1,12µM*,?,?,?,-65*,?
O=C(O)CC1S/C(=N\N=C2CCCCCCC2)N(c2ccccc2)C1=O (stereo not drawn),18%,12%,-12%[46.1 µM],11%,-104*,-11%
CCCCN1C[C@H](CO)Oc2cccc(F)c2S1(=O)=O,.,?,.,0.56µM*,9,.
CCn1c(N2CCN(C(=O)C34CC5CC(CC(C5)C3)C4)CC2)nc2ccccc21,13µM*,0%,?,-16%,.,.
CCOC(=O)C1=C(CC)Nc2ccccc2N=C1NC(=O)c1ccc(S(=O)(=O)N(C)C)cc1,?,-10%,-8%,-13%,-12,.
O=C(NCCS(=O)(=O)N1CCCCC1)c1ccccc1,-9%,8%,-17%,5%,-14,31%
Cc1ccc(NC(=O)Cn2nnc(C(=O)NCc3ccc4c(c3)OCO4)c2N)cc1,0%,3%[46.1 µM],17%[46.1 µM],10%,-27,32%
CN(Cc1ccccc1)C(=O)c1[nH]cnc1C(=O)NCc1ccccc1,5%,.,.,-27%,-61*,34%
Cc1cc(C)cc(NC(=O)Cn2c(=O)n(-c3ccc(C)c(C)c3)c(=O)c3oc4ccccc4c32)c1,.,-2%[46.1 µM],.,.,-10,.
Cc1cc(C)nc(N2CCC(C(=O)NCc3cccc(C(F)(F)F)c3)CC2)n1,2%,6%,0%,-7%,21,2.1µM*
COc1cc(N)c(C(=O)c2nccc3cc(OC)c(OC)cc23)cc1OC,0%,-14%,-5%,18%,31,5.2µM*
CCOc1ccccc1CNC(=O)CCc1c(C)nn(-c2ccc(N3CCCCC3)nn2)c1C,.,-22%[46.1 µM],.,.,?,.
CCOC(=O)C1=C(O)c2ccccc2C(=O)/C1=C\c1ccc(C)cc1,2.9µM*,?,?,1%,.,4.1µM*
CCC(C(=O)Nc1cccc(C(F)(F)F)c1)c1ccccc1 (stereo not drawn),?,-11%,?,1%,-5,?
N#CC1=C(SCC(=O)c2ccc(Br)cc2)NC2=C(C(=O)CCC2)[C@H]1c1ccco1,.,.,8.9µM*,.,.,.
CCCOc1ccc(N2C(=O)CC(N3CCN(CCN=CC4=C(O)CC(C)(C)CC4=O)CC3)C2=O)cc1 (stereo not drawn),13%,1%,14%[46.1 µM],11%,20,-15%
COCCn1c(C)cc(O)c(C(c2ccc(OC)cc2)N2CCCCC2)c1=O (stereo not drawn),.,?,.,.,-10,.
SMILES,Pf growth 48h,Lassa entry inh,MARV entry inh,HCV inhibitor,HCMV inh,Pf growth 96h
Cc1ccc(S(=O)(=O)N2CCN(C(=O)c3ccccc3Cc3ccccc3)CC2)c(C)c1,?,?,?,-29%,6,9.3µM*
Cc1ccc(C(=O)Nc2cccc(S(=O)(=O)N(C)c3ccccc3)c2)o1,8.3µM*,?,13%,?,10,13µM*
CCOC(=O)c1[nH]c2ccccc2c1NC(=O)c1ccccc1OCC,.,-14%[46.1 µM],?,.,-36,.
CCOc1ccc(CCNC(=O)c2ccc3ccccc3n2)cc1OCC,?,.,.,11µM*,92,?
Cc1ccc2c(Cl)cc(Cl)c(OCC(=O)NC(C)(C)C)c2n1,12µM*,.,.,22µM*,4,?
O=c1c2cc3c(cc2nc2sc(Nc4ccc(F)c(Cl)c4)nn12)OCO3,.,?,22%[46.1 µM],.,23,.
CCOC(=O)c1c(C)[nH]c(C)c1S(=O)(=O)N1CCC(C(=O)N2CCN(c3cccc(C)c3)C(C)C2)CC1 (stereo not drawn),.,-25%[46.1 µM],.,.,-95*,.
CCOC(=O)c1c(-c2ccc(C)cc2)csc1NC(=S)NC(=O)c1ccccc1,10µM*,2.1µM*,1.8µM*,?,?,7.4µM*
Cc1cccc(C)c1NC(=O)CSCC(=O)O,12%,0%,2%,13%,-15,-2%
COc1ccc(OC)c(NS(=O)(=O)c2ccc(SC)cc2)c1,-13%,?,?,?,75,-5%
Cc1cc(C(=O)OCC(=O)Nc2nc(-c3ccccc3)cs2)c(C)o1,.,?,-3%,?,-101*,9%
O=C(NCc1ccccc1)c1c(Cl)nc(Cl)c(Cl)c1Cl,8%,-26%,?,13µM*,-84*,30%
CC1(C)Cc2c(sc(NC(=O)C(=O)N3CCCC3)c2C(=O)O)CO1,2%,.,.,12%,-24,7%
COc1ccc(NC(=O)C2CC(=O)OC2c2ccccc2)cc1 (stereo not drawn),-6%,4%,?,9%,4,9.3µM*
O=C(N/N=C1\C[C@@H](O)[C@@H](O)[C@@H]2[C@@H]3C(=O)N(Cc4ccc5c(c4)OCO5)C(=O)[C@@H]3CC[C@H]12)OCc1ccccc1,.,.,-2%[14.2 µM],.,.,.
CCN(CC)CCCN1CC(O)=C(c2nc3ccccc3s2)C1=N,?,?,?,11µM*,77,.
COc1ccc(-c2nn(-c3ccccc3)cc2/C=C/C(=O)OCC(=O)Nc2ccccc2C#N)cc1,3%,2%,?,?,-23,2%
COc1ccccc1N1CCN(C2CCCN(Cc3cc(F)cc(F)c3)C2)CC1 (stereo not drawn),?,.,.,-12%,9,?
Cc1ccc(CNC(=O)C2CCCN(c3nc4ccccc4o3)C2)cc1 (stereo not drawn),0%,-4%,-9%,-3%[8.37 µM],6,0%
CCN(Cc1ccccc1)C(=O)c1cc2c(=O)oc3ccc(C)cc3c2s1,.,3%[46.1 µM],6%[46.1 µM],?,-13,4.7µM*
